# Measured values taken from the supplement of paper PMC8728848.
# Shown is part of a subset that was picked to be rich in the strongest signals.
# Legend:
# Assay in all cases: glycan array binding signal (z-score within array); higher = stronger binding
# Settings in all cases: glycan notation: IUPAC condensed, linker removed
# [1] = biological target: Fuc(a1-2)Gal(b1-3)GalNAc(b1-4)[Neu5Ac(a2-3)]Gal(b1-4)Glc
# Outline: (§1)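 The binding signal is a Z-score computed within each array and averaged over linkers. Arrays of the same protein sequence at different concentrations or buffers were also averaged together. Data originate from 3228 arrays in the Consortium for Functional Glycomics database, kept only where the protein sequence was available.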
# [2] = biological target: Fuc(a1-2)Gal(b1-4)GlcNAc(b1-2)Man
# Outline: as §1
# [3] = biological target: Fuc(a1-2)Gal(b1-4)GlcNAc(b1-2)[Fuc(a1-2)Gal(b1-4)GlcNAc(b1-4)]Man(a1-3)[Fuc(a1-2)Gal(b1-4)GlcNAc(b1-2)Man(a1-6)]Man(b1-4)GlcNAc(b1-4)GlcNAc
# Outline: as §1
# [4] = biological target: Fuc(a1-2)Gal(b1-4)GlcNAc(b1-6)GalNAc
# Outline: as §1
# [5] = biological target: Fuc(a1-2)Gal(b1-4)[Fuc(a1-3)]GlcNAc(b1-3)Gal(b1-4)[Fuc(a1-3)]GlcNAc(b1-3)Gal(b1-4)[Fuc(a1-3)]GlcNAc
# Outline: as §1
# Fuc(a1-2)Gal6S(b1-4)Glc = biological target: Fuc(a1-2)Gal6S(b1-4)Glc
# Outline: as §1
# [6] = biological target: Fuc(a1-2)[Gal(a1-3)]Gal(b1-4)[Fuc(a1-3)]GlcNAc
# Outline: as §1
# [7] = biological target: Fuc(a1-2)[GalNAc(a1-3)]Gal(b1-3)GalNAc(a1-3)[Fuc(a1-2)]Gal(b1-4)GlcNAc
# Outline: as §1
# [8] = biological target: Fuc(a1-2)[GalNAc(a1-3)]Gal(b1-4)GlcNAc(b1-2)Man(a1-3)[Fuc(a1-2)[GalNAc(a1-3)]Gal(b1-4)GlcNAc(b1-2)Man(a1-6)]Man(b1-4)GlcNAc(b1-4)GlcNAc
# Outline: as §1
# [9] = biological target: Fuc(a1-3)[Gal(b1-4)]GlcNAc(b1-3)Gal(b1-4)[Fuc(a1-3)]GlcNAc(b1-3)Gal(b1-4)[Fuc(a1-3)]GlcNAc
# Outline: as §1
# Gal(a1-3)Gal(b1-4)Glc = biological target: Gal(a1-3)Gal(b1-4)Glc
# Outline: as §1
# [10] = biological target: Gal(a1-4)Gal(b1-3)GlcNAc(b1-2)Man(a1-3)[Gal(a1-4)Gal(b1-3)GlcNAc(b1-2)Man(a1-6)]Man(b1-4)GlcNAc(b1-4)GlcNAc
# Outline: as §1
# [11] = biological target: Gal(a1-4)Gal(b1-4)GlcNAc(b1-2)Man(a1-3)[Gal(a1-4)Gal(b1-4)GlcNAc(b1-2)Man(a1-6)]Man(b1-4)GlcNAc(b1-4)GlcNAc
# Outline: as §1
# Gal(a1-6)Glc = biological target: Gal(a1-6)Glc
# Outline: as §1
# [12] = biological target: Gal(b1-3)GalNAc(a1-3)[Fuc(a1-2)]Gal(b1-4)GlcNAc
# Outline: as §1
# [13] = biological target: Gal(b1-3)GlcNAc(b1-3)Gal(b1-4)GlcNAc(b1-3)Gal(b1-4)GlcNAc(b1-2)[Gal(b1-3)GlcNAc(b1-3)Gal(b1-4)GlcNAc(b1-3)Gal(b1-4)GlcNAc(b1-6)]Man(a1-6)[Gal(b1-3)GlcNAc(b1-3)Gal(b1-4)GlcNAc(b1-3)Gal(b1-4)GlcNAc(b1-2)Man(a1-3)]Man(b1-4)GlcNAc(b1-4)[Fuc(a1-6)]GlcNAc
# Outline: as §1
# [14] = biological target: Gal(b1-3)GlcNAc(b1-3)Gal(b1-4)GlcNAc(b1-6)[Gal(b1-3)GlcNAc(b1-3)]Gal(b1-4)Glc
# Outline: as §1
# [15] = biological target: Gal(b1-4)GlcNAc(b1-2)Man(a1-6)[Man(a1-3)]Man(b1-4)GlcNAc(b1-4)GlcNAc
# Outline: as §1
# [16] = biological target: Gal(b1-4)GlcNAc(b1-2)[Gal(b1-4)GlcNAc(b1-6)]Man(a1-6)[Gal(b1-4)GlcNAc(b1-2)Man(a1-3)]Man(b1-4)GlcNAc(b1-4)GlcNAc
# Outline: as §1
# [17] = biological target: Gal(b1-4)GlcNAc(b1-3)Gal(b1-4)GlcNAc(b1-2)[Gal(b1-4)GlcNAc(b1-3)Gal(b1-4)GlcNAc(b1-6)]Man(a1-6)[Gal(b1-4)GlcNAc(b1-3)Gal(b1-4)GlcNAc(b1-2)Man(a1-3)]Man(b1-4)GlcNAc(b1-4)GlcNAc
# Outline: as §1
# [18] = biological target: Gal(b1-4)GlcNAc(b1-3)Gal(b1-4)GlcNAc(b1-3)[Gal(b1-4)GlcNAc(b1-3)Gal(b1-4)GlcNAc(b1-6)]GalNAc
# Outline: as §1
# Gal6S(b1-4)Glc = biological target: Gal6S(b1-4)Glc
# Outline: as §1
# [19] = biological target: GalNAc3S(b1-4)[Fuc(a1-3)]GlcNAc
# Outline: as §1
# [20] = biological target: GlcNAc(b1-2)[GlcNAc(b1-4)]Man(a1-3)[GlcNAc(b1-4)][GlcNAc(b1-2)Man(a1-6)]Man(b1-4)GlcNAc(b1-4)GlcNAc
# Outline: as §1
# [21] = biological target: GlcNAc(b1-3)Gal(b1-4)GlcNAc(b1-2)Man(a1-3)[GlcNAc(b1-3)Gal(b1-4)GlcNAc(b1-2)Man(a1-6)]Man(b1-4)GlcNAc(b1-4)[Fuc(a1-6)]GlcNAc
# Outline: as §1
# [22] = biological target: GlcNAc(b1-3)Gal(b1-4)GlcNAc(b1-2)[GlcNAc(b1-3)Gal(b1-4)GlcNAc(b1-6)]Man(a1-6)[GlcNAc(b1-3)Gal(b1-4)GlcNAc(b1-2)Man(a1-3)]Man(b1-4)GlcNAc(b1-4)GlcNAc
# Outline: as §1
# [23] = biological target: Man(a1-2)Man(a1-6)[Man(a1-3)]Man(a1-6)[Man(a1-2)Man(a1-2)Man(a1-3)]Man(b1-4)GlcNAc(b1-4)GlcNAc
# Outline: as §1
# Man(a1-3)[Man(a1-6)]Man = biological target: Man(a1-3)[Man(a1-6)]Man
# Outline: as §1
# MurNAc(b1-4)GlcNAc = biological target: MurNAc(b1-4)GlcNAc
# Outline: as §1
# [24] = biological target: Neu5Ac(a2-3)Gal(b1-3)[Fuc(a1-4)]GlcNAc(b1-3)Gal(b1-4)[Fuc(a1-3)]GlcNAc
# Outline: as §1
# [25] = biological target: Neu5Ac(a2-3)Gal(b1-3)[GlcNAc(b1-6)]GalNAc
# Outline: as §1
# [26] = biological target: Neu5Ac(a2-3)Gal(b1-4)GlcNAc(b1-3)Gal(b1-4)GlcNAc(b1-2)Man(a1-3)[Neu5Ac(a2-3)Gal(b1-4)GlcNAc(b1-3)Gal(b1-4)GlcNAc(b1-2)Man(a1-6)]Man(b1-4)GlcNAc(b1-4)GlcNAc
# Outline: as §1
# [27] = biological target: Neu5Ac(a2-3)Gal(b1-4)GlcNAc(b1-3)Gal(b1-4)GlcNAc(b1-3)GalNAc
# Outline: as §1
# [28] = biological target: Neu5Ac(a2-3)Gal(b1-4)GlcNAc6S
# Outline: as §1
# [29] = biological target: Neu5Ac(a2-3)Gal(b1-4)[Fuc(a1-3)]GlcNAc6S
# Outline: as §1
# [30] = biological target: Neu5Ac(a2-3)Gal6S(b1-4)GlcNAc
# Outline: as §1
# [31] = biological target: Neu5Ac(a2-3)[Neu5Ac(a2-6)]GalNAc
# Outline: as §1
# [32] = biological target: Neu5Ac(a2-6)Gal(b1-4)GlcNAc(b1-2)Man(a1-3)[Neu5Ac(a2-6)Gal(b1-4)GlcNAc(b1-2)Man(a1-6)]Man(b1-4)GlcNAc(b1-4)[Fuc(a1-6)]GlcNAc
# Outline: as §1
# [33] = biological target: Neu5Ac(a2-6)Gal(b1-4)GlcNAc(b1-2)[Neu5Ac(a2-6)Gal(b1-4)GlcNAc(b1-4)]Man(a1-3)[GlcNAc(b1-4)][Neu5Ac(a2-6)Gal(b1-4)GlcNAc(b1-2)[Neu5Ac(a2-6)Gal(b1-4)GlcNAc(b1-6)]Man(a1-6)]Man(b1-4)GlcNAc(b1-4)GlcNAc
# Outline: as §1
# [34] = biological target: Neu5Ac(a2-6)Gal(b1-4)GlcNAc(b1-3)Gal(b1-4)GlcNAc
# Outline: as §1
# [35] = biological target: Neu5Ac(a2-6)Gal(b1-4)GlcNAc(b1-3)Gal(b1-4)GlcNAc(b1-2)Man(a1-3)[Neu5Ac(a2-6)Gal(b1-4)GlcNAc(b1-3)Gal(b1-4)GlcNAc(b1-2)Man(a1-6)]GalNAc
# Outline: as §1
# [36] = biological target: Neu5Ac(a2-6)Gal(b1-4)GlcNAc(b1-3)Gal(b1-4)GlcNAc(b1-3)Gal(b1-4)GlcNAc(b1-2)Man(a1-3)[Neu5Ac(a2-6)Gal(b1-4)GlcNAc(b1-3)Gal(b1-4)GlcNAc(b1-3)Gal(b1-4)GlcNAc(b1-2)Man(a1-6)]GalNAc
# Outline: as §1
# [37] = biological target: Neu5Ac(b2-6)Gal(b1-4)GlcNAc
# Outline: as §1
# [38] = biological target: Neu5Gc(a2-8)Neu5Gc(a2-3)Gal(b1-4)GlcNAc(b1-3)Gal(b1-4)GlcNAc
# Outline: as §1
binder,measurement,setting,value
"DC-Sign-R (Homo sapiens), Q9H2X3 (protein) MSDSKEPRVQQLGLLEEDPTTSGIRLFPRDFQFQQIHGHKSSTGCLGHGALVLQLLSFMLLAGVLVAILVQVSKVPSSLSQEQSEQDAIYQNLTQLKAAVGELSEKSKLQEIYQELTQLKAAVGELPEKSKLQEIYQELTRLKAAVGELPEKSKLQEIYQELTRLKAAVGELPEKSKLQEIYQELTRLKAAVGELPEKSKLQEIYQELTELKAAVGELPEKSKLQEIYQELTQLKAAVGELPDQSKQQQIYQELTDLKTAFERLCRHCPKDWTFFQGNCYFMSNSQRNWHDSVTACQEVRAQLVVIKTAEEQNFLQLQTSRSNRFSWMGLSDLNQEGTWQWVDGSPLSPSFQRYWNSGEPNNSGNEDCAEFSGSGWNDNRCDVDNYWICKKPAACFRDE",glycan array binding signal (z-score),[1],-0.074
same,glycan array binding signal (z-score),[2],1.11
same,glycan array binding signal (z-score),[3],-0.8
same,glycan array binding signal (z-score),[4],-0.508
same,glycan array binding signal (z-score),[5],-0.308
same,glycan array binding signal (z-score),Fuc(a1-2)Gal6S(b1-4)Glc,-0.528
same,glycan array binding signal (z-score),[6],0.112
same,glycan array binding signal (z-score),[7],-0.817
same,glycan array binding signal (z-score),[8],-0.72
same,glycan array binding signal (z-score),[9],-0.384
same,glycan array binding signal (z-score),Gal(a1-3)Gal(b1-4)Glc,-0.655
same,glycan array binding signal (z-score),[10],-0.125
same,glycan array binding signal (z-score),[11],-0.683
same,glycan array binding signal (z-score),Gal(a1-6)Glc,-0.326
same,glycan array binding signal (z-score),[12],1.15
same,glycan array binding signal (z-score),[13],2.5
same,glycan array binding signal (z-score),[14],-0.833
same,glycan array binding signal (z-score),[15],3
same,glycan array binding signal (z-score),[16],-0.33
same,glycan array binding signal (z-score),[17],3.03
same,glycan array binding signal (z-score),[18],0.59
same,glycan array binding signal (z-score),Gal6S(b1-4)Glc,-0.744
same,glycan array binding signal (z-score),[19],-0.794
same,glycan array binding signal (z-score),[20],2.91
same,glycan array binding signal (z-score),[21],0.094
same,glycan array binding signal (z-score),[22],2.48
same,glycan array binding signal (z-score),[23],-0.019
same,glycan array binding signal (z-score),Man(a1-3)[Man(a1-6)]Man,-0.857
same,glycan array binding signal (z-score),MurNAc(b1-4)GlcNAc,0.448
same,glycan array binding signal (z-score),[24],-0.503
same,glycan array binding signal (z-score),[25],2.7
same,glycan array binding signal (z-score),[26],1.11
same,glycan array binding signal (z-score),[27],2.49
same,glycan array binding signal (z-score),[28],-0.795
same,glycan array binding signal (z-score),[29],-0.531
same,glycan array binding signal (z-score),[30],-0.255
same,glycan array binding signal (z-score),[31],0.964
same,glycan array binding signal (z-score),[32],-0.156
same,glycan array binding signal (z-score),[33],3.11
same,glycan array binding signal (z-score),[34],-0.464
same,glycan array binding signal (z-score),[35],4.44
same,glycan array binding signal (z-score),[36],2.81
same,glycan array binding signal (z-score),[37],3.63
same,glycan array binding signal (z-score),[38],1.55
